# Compound activity deposited in PubChem by several laboratories.
# An excerpt weighted towards active compounds, which were near 3.7% of everything screened.
# tim10-1 inh – tim10-1 yeast growth inhibition; hit rate 2.2% among 330,000; AID 463190; inhibition, % at 20 µM; S. cerevisiae tim10-1 ts strain growth, BacTiter-Glo, 24 h;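 active = inhibition of at least 40%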;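 also: mutant grown at 25 °C; 0% = DMSO wells with yeast and 100% = wells holding no yeast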
# tim23-1 inh – inhibits growth of tim23-1 mutant yeast; S. cerevisiae tim23-1 growth, BacTiter-Glo luminescence, 24 h; inhibition, % at 20 µM; hit rate 1.3% among 330,000; AID 463212;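 active = growth inhibition of the mutant yeast at or above 50%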;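 also: temperature-sensitive mutant grown at 25 °C; plate controls were DMSO-treated mutant yeast for no effect and medium wells lacking yeast for full effect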
# PfHsp90 set2 – reduces growth (ATP signal) of yeast expressing P. falciparum Hsp90; S. cerevisiae expressing PfHsp90, BacTiter-Glo ATP, 48 h; yeast lacking PDR1 and PDR3 efflux regulators; inhibition, % at 9.4 µM; hit rate 0.32% among 310,000; AID 504621;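 active = every replicate shows inhibition above about 80%, whatever the replicate mean, limit read from the data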;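 also: 0% = DMSO neutral controls and 100% = 20 µM radicicol positive controls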
# TIM10 inh – TIM10 yeast growth inhibition | inhibition, % at 10 µM | AID 463195 | hit rate 1.4% among 330,000 | S. cerevisiae TIM10 strain growth, BacTiter-Glo luminescence, 24 h;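 active = inhibition of 40% or more at the single tested concentration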;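 also: wild-type TIM10 isogenic control strain grown at permissive 25 °C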
# NALP3 yeast inh – inhibitors of NALP3 inflammasome in yeast; inhibition, % at 10 µM; hit rate 0.39% among 330,000; AID 2825; Yeast reconstituted NLRP3/ASC/caspase-1, beta-gal luminescence, 24 h;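 active = inhibition of 50% or more; inactive = inhibition below 50%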;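 also: plate controls were induced DMSO wells for no effect and uninduced yeast grown without galactose for full effect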
# tim10-1 conf – confirmation of tim10-1 mutant yeast growth inhibitors; inhibition, % at 20 µM; shares compounds with tim10-1 inh; S. cerevisiae tim10-1 ts strain growth, BacTiter-Glo, 24 h; hit rate 56% among 7,400; AID 463213;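 active = inhibition of yeast growth at or above a set limit in either of two repeat tests at 20 µM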;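 also: tim10-1 mutant grown at permissive 25 °C to find synthetic lethal compounds; 0% = DMSO yeast wells and 100% = medium wells without yeast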
# Numbers without * were called inactive; . = not tested or not shown.
SMILES,tim10-1 inh,tim23-1 inh,PfHsp90 set2,TIM10 inh,NALP3 yeast inh,tim10-1 conf
COc1cccc(NC(=O)c2cccnn2)c1,13,-6,-31,-7,9,.
C=C(C)CNC(=S)N=Nc1c(O)[nH]c2ccc([N+](=O)[O-])cc12,42*,27,17,20,24,19
Nc1c(C(=O)Nc2cccc(C(=O)O)c2)sc2nc3c(cc12)CCCC3,-11,0,-33,0,20,.
Cc1cc(C)c(OCC(=O)N/N=C/c2ccc3c(c2)OCO3)c(C)c1,14,6,22,9,9,.
COc1cc(/C=C2/CCc3ccccc3C2=O)cc(OC)c1OC,41*,42,1,40,18,29
O=C(C1CC(=O)N(c2ccc3c(c2)OCCO3)C1)N1CCN(S(=O)(=O)c2ccccc2F)CC1 (stereo unspecified),.,.,-19,.,.,.
CCCC1CCC(C(=O)Nn2c(C)nc3ccccc3c2=O)CC1 (stereo unspecified),47*,29,39,9,14,-8
Cc1ccc(C(=O)NCCCNC(=O)c2ccccc2C)cn1,10,6,-12,-13,6,.
COc1ccc(Cl)cc1NC(=O)C1CCCN(c2ncnc3c2nc2n3CCCCC2)C1 (stereo unspecified),56*,36,30,24,11,23
COc1cc(NC(=S)Nc2cccc(Cl)c2Cl)c(OC)cc1Cl,42*,37,11,35,18,25
CC(C)N1C(=O)S/C(=C\c2ccc(-c3ccc(Cl)c(C(=O)O)c3)o2)C1=O,21,19,3,-7,20,.
COc1ccccc1C/C(N)=N/OC(=O)COc1ccccc1C,41*,34,-19,39,5,40*
O=C(O)CNC(=S)N(Cc1ccccc1)Cc1cccs1,2,11,-6,-9,2,.
Oc1ccccc1-c1nc(NCc2cccnc2)c2ccccc2n1,49*,46,-10,27,15,57*
Cc1c(C(=O)NC2CC2)oc2ccc(S(=O)(=O)N3CCCCCC3)cc12,49*,46,.,27,1,38*
CC(C)OCCCn1c(=S)[nH]c2ccc(N3CCOCC3)cc2c1=O,45*,7,.,15,7,6
Cn1c(SCC(=O)N2CCOCC2)nnc1-c1ccco1,-7,3,44,-7,5,.
N/C(=N\OC(=O)CCCc1ccccc1)c1ccccc1Cl,50*,49,0,31,2,59*
COc1ccc(C(=O)Nc2ccc3c4c(cccc24)CC3)cc1,44*,48,-24,23,30,30*
CN(C)c1ccccc1C(=O)c1ccccc1N(C)C,40*,24,12,30,9,22
CSc1ccc(S(=O)(=O)NCc2ccc(C)cc2)cc1,44*,45,9,35,10,37*
CN(C)c1ccc(/C=N/NC(=O)CCCO)cc1,-8,8,13,10,13,.
CC1(C)Nc2ccccc2C(=O)N1NC(=O)c1ccccc1,0,-7,21,-8,3,.
Cc1c(C(=O)Nc2nonc2-c2ccc(F)cc2)oc2ccc(F)cc12,44*,-4,-47,2,-40,-17
CN(C)c1ccnc2sc(C(=O)c3ccc(Br)cc3)c(N)c12,43*,33,2,29,3,9
SMILES,tim10-1 inh,tim23-1 inh,PfHsp90 set2,TIM10 inh,NALP3 yeast inh,tim10-1 conf
Cc1cc(NC(=S)Nc2ccccc2)ccc1Br,41*,9,-50,15,30,7
O=[N+]([O-])c1cccnc1N1CCC(c2cc(-c3ccc(Cl)cc3Cl)n[nH]2)CC1,37,26,-59,32,17,.
CSc1ncc(Cl)c(C(=O)Nc2ccc(C)c(C)c2)n1,26,24,-26,8,7,.
Cc1ccc(C)c(N2CCN(C(=O)CCC(=O)Nc3nnc(C(F)(F)F)s3)CC2)c1,55*,36,15,15,-8,18
CCOC(=O)CNC(=O)C1c2ccccc2Oc2ccccc21,-3,13,-18,-9,19,.
CCCCc1ccc(/C=C2\C(=O)ON=C2c2ccccc2)s1,40*,21,-12,18,1,29
COC(=O)COc1ccc(S(=O)(=O)NCc2ccc3c(c2)OCO3)cc1C,9,24,-7,8,5,.
COc1ccc(-c2nc3n(c(=O)c2C#N)CCS3)cc1,45*,5,-22,2,8,26
Cc1ccc(NC(=S)NNC(=O)c2ccc(N3CCOCC3)c([N+](=O)[O-])c2)cc1Cl,-5,14,-42,28,19,.
COc1cc2c(cc1OC)C1=NC(=O)CN1C(SCc1ccccc1C)=N2,41*,24,13,13,8,24
O=C(O/N=C(/c1ccccc1)c1ccncc1)c1cccc(F)c1,29,37,-16,39,7,.
CC(Oc1ccc(F)cc1)C(=O)Nc1cc(S(=O)(=O)N2CCOCC2)ccc1N1CCCCC1 (stereo unspecified),28,18,10,6,20,.
COc1cc(/C=C(\C#N)c2nc3ccccc3[nH]2)cc(OC)c1O,.,.,-33,.,.,.
CN(c1ccccc1)S(=O)(=O)c1ccc(NC(=O)c2nc(S(C)(=O)=O)ncc2Cl)cc1,43*,26,-3,18,1,-1
COc1ccc(-c2sc3ccccc3c2/C=C/c2ccc(OC)c(OC)c2)cc1,4,27,6,10,15,.
CC(C)(C)n1nnnc1C(c1cccnc1)N1CCN(c2cccc(C(F)(F)F)c2)CC1 (stereo unspecified),-26,-83,18,-51,-16,.
O=C(N/N=C/c1ccc([N+](=O)[O-])s1)c1cccc(Br)c1,52*,39,35,30,26,26
CCOC(=O)N1c2ccccc2Sc2ccccc21,3,-37,.,-9,21,.
Cc1cc(Cl)ccc1N=C1N=C(N)c2ccccc21,11,13,-16,14,-12,.
S=C(Nc1ccc(Cl)c(Cl)c1)NC1CCN(Cc2ccccc2)CC1,26,-21,28,-9,29,.
CCOc1ccc(N(C)C(=O)CCc2nnc3ccc(N4CCC5(CC4)OCCO5)nn23)cc1,-21,-11,2,-4,-9,.
Cc1ccc(C(=O)Nc2cccc(NC(=O)c3ccc(C)o3)n2)o1,-9,-5,-11,-11,29,.
CCCc1cc(=O)n2c(nc3ccccc32)[nH]1,-6,1,6,-22,-9,.
CC1CCc2nc(NC(=O)C3COc4ccccc4O3)sc2C1 (stereo unspecified),49*,38,-2,27,27,27
CCn1c(CSc2nc3ccccc3s2)n[nH]c1=S,42*,33,-19,33,18,32*
